This is one part of a sample in which hits are shown more often than they occur.
HTT aggregate: mutant huntingtin aggregation inhibition | AID 1688 | PC12 HttQ103-GFP aggregates, Acumen cytometry, 40 h | 220,000 tested, 1.1% active | Potency, µM (doses to about 46.1 µM), inactives show at the highest dose activity change, negative = inhibition, most hits filed as inhibitors; further: potency means the concentration at half of the fitted maximal effect; on the % scale 0 is the no-effect control and ±100 the full control effect; nearly all actives have a fitted effect of over 60% in size
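Read-out: GFP aggregate count by laser scanning cytometer (488 nm excitation, 500-530 nm emission, 1–25 µm objects >6 SD above background). Cells: PC12, inducible HTTex1-Q103-GFP, 100 nM tebufenozide; compounds titrated.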
HTT cytoprotect: Huntington cell model cytoprotection by ATP luminescence; AID 1471; PC12 HTT-Q103 induced, cytoprotection, ATP luminescence, 40 h; 230,000 tested, 0.14% active; Potency, µM (doses to about 56.4 µM), without a hit: cytoprotection (ATP increase), most hits filed as activators; further: potency means the concentration at half of the fitted maximal effect; % of control where 0% means no effect; nearly all actives have a fitted effect of over 45% in size
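Huntington model: PC12 line, ecdysone-inducible HTTQ103 exon1–GFP, tebufenozide 100 nM. Test articles in a dose series. Endpoint luminescence from cellular ATP.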
PNC inhibitor: perinucleolar compartment assembly inhibition; PC3M PTB-GFP, PNC prevalence imaging, 16 h; stronger effect = lower value; activity change (PNC), negative = inhibition, % at 10 µM; 140,000 tested, 3.1% active; AID 2417;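 active means readout at or below -70, meaning at least 70% loss of cells showing the perinucleolar compartment, a nuclear body marking cancer cells; inconclusive means readout between -30 and a set limit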;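 further: plate controls were DMSO wells for no effect and camptothecin positive control wells for full effect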
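PC3M cells stably expressing PTB-GFP, 750–1000 cells/well, treated 16 h at 37 °C with compound (23 nl of library stock), in duplicate. After paraformaldehyde fixation and Hoechst stain, imaged at 20x; PNC prevalence scored by image analysis.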
Active calls of the source: *; ? = inconclusive; . = no result shown; [ ] = remark or other dose. Unless noted, the call rests on the fitted dose curve; in most records, active means well fitted curve in the direction sought with a large enough effect; inconclusive means small, poorly fitted or top-dose-only effect, or another doubt; inactive means no such curve, though single readings can be large; an effect the other way counts as inactive or inconclusive.

SMILES | HTT aggregate | HTT cytoprotect | PNC inhibitor
Cc1ccc(C)c(NC(=S)NNC(=O)c2csc3c2CCC(C)C3)c1 (configuration not stated) | -3% | 1% | -113*
COc1ccc(-n2cc(-c3ccccc3)nc2SC)cc1 | 4% | 11%[1.9 µM] | -85*
CCn1c(-c2csc3ccccc23)n[nH]c1=S | 12% | -4%[10 µM] | ?
Cc1ccc(-n2nnnc2SCC#N)cc1 | 11% | -14% | .
Cc1ccc(C(=O)NNC(=O)c2cccnc2SCc2cccc([N+](=O)[O-])c2)cc1 | 11% | -2%[10 µM] | 17
Cn1c(=O)c(=O)n(C)c2cc(S(=O)(=O)N3CCc4ccccc43)ccc21 | -19% | -5% | ?
Clc1ccc(-c2cnn3c(-c4ccncc4)ccnc23)cc1 | -2% | -46% | .
CCCC(=O)NC(=S)N1CCN(c2ccc([N+](=O)[O-])cc2)CC1 | 13% | . | 24
COc1cccc(C(=O)OCCCN(C)C)c1 | 10% | 10%[10 µM] | -11
O=C(Nc1ccccc1)Nc1nnc(SCc2ccc(Cl)cc2)s1 | -6% | 21%[10 µM] | -18
O=C(Nc1ccc(NC(=O)c2cccs2)cn1)c1ccccc1 | 21% | -4%[10 µM] | .
Cc1cc2oc(C(=O)Nc3ccc(S(N)(=O)=O)cc3)c(C)c2cc1Cl | 12%[9.22 µM] | -15%[10 µM] | .
Cc1cc(C)c(NC(=O)Nc2ccccc2)c(Cl)c1 | -1% | . | -114*
CSCCC(NC(=O)c1c(C)oc2c1CCCC2)C(=O)O (configuration not stated) | -30% | -16% | 32
O=C(COC(=O)c1ccccc1NS(=O)(=O)c1cc([N+](=O)[O-])ccc1Cl)c1ccccc1 | -9%[9.22 µM] | -31% | .
Cc1nnc2n(-c3ccccc3)c(=O)c3c4c(sc3n12)CCCC4 | 45% | . | 35
CC1=CC(C)(C(Cl)Cl)C(C)=CC1=O (configuration not stated) | 13% | 2%[10 µM] | -100*
Cc1ccc(NC(=O)COc2ccc(S(=O)(=O)N3CCOCC3)cc2)cc1 | -1% | 2% | 2
CC12CN(S(=O)(=O)c3ccccc3)CC(C)(CN(S(=O)(=O)c3ccccc3)C1)C2 | 1%[9.22 µM] | 16% | -113*
O=C(COC(=O)/C=C/c1cccs1)NC(c1ccccc1)c1ccccc1 | -8% | 18%[10 µM] | -119*
CCc1ccc(OCCOCC(O)CNC(C)CC)cc1 (configuration not stated) | 1% | 11%[10 µM] | ?
Cc1c(C(=O)N2CCC(C)CC2)sc2ncnc(N(C)c3ccccc3)c12 | 20µM* | -19%[10 µM] | 11
CCN(CC)CCNc1ccc(CO)c2sc3ccccc3c(=O)c12 | 13µM* | -331% | ?
CC1=Nc2ccccc2/C1=C\c1nc(-c2ccc(F)cc2)oc1O | 29% | -9%[10 µM] | 57
CC1(C)Cc2c(C#N)c(OCC(=O)c3ccccc3)nc(-c3ccoc3)c2CO1 | 12% | -5% | -22
SMILES | HTT aggregate | HTT cytoprotect | PNC inhibitor
C[C@H]1CC[C@]2(OC1)O[C@@H]1C[C@@H]3[C@@H]4CC[C@H]5C[C@@H](O)CC[C@]5(C)[C@@H]4CC(=O)[C@@]3(C)[C@H]1[C@@H]2C | 4%[20.6 µM] | -2%[40.3 µM] | .
NS(=O)(=O)c1ccc(NC(=O)CSc2ncnc3ccccc23)cc1 | -2% | 8.9µM* | .
Cc1cc(C)nc(-n2ncc3c2CC(C)CC3=O)n1 (configuration not stated) | -5%[9.22 µM] | 5%[10 µM] | .
CC(NC(=O)CSc1nnc(-c2cc3cc(Cl)ccc3o2)n1C)c1ccccc1 (configuration not stated) | -2% | -3%[10 µM] | -119*
C=CCn1c(=S)[nH]c2nc3c(cc2c1=O)CCCC3 | -32% | -2% | 13
COC(=O)N(NC(=O)C(O)(c1ccccc1)c1ccccc1)c1ccc(C)cc1 | -2% | 24%[1.9 µM] | 2
CC(C)C1Cc2[nH]c(=O)c(C(=O)O)cc2CO1 (configuration not stated) | ? | -1%[0.074 µM] | -111*
O=C(Nc1ccc(F)cc1)Nc1nnc(-c2ccncc2)s1 | 11µM* | -16% | -2
COc1cc(CNc2ncnc3c2[nH]c2ccc(C)cc23)cc(OC)c1 | -11%[9.22 µM] | 12%[10 µM] | .
Cc1cc(C(=O)CCC(=O)N2CCN(S(=O)(=O)c3cccs3)CC2)c(C)s1 | -4% | 4%[10 µM] | -100*
CS(=O)(=O)Nc1cccc(-c2nccc(NCc3cccs3)n2)c1 | . | -19% | .
C=CCc1cccc(CNc2nc3ccccc3n2C(C)C)c1O | 18µM* | -65% | 4
CCOC(=O)N1CCN(CC(=O)c2c[nH]c3ccc(F)cc23)CC1 | -6% | -9% | ?
COC(=O)c1cc2oc3ccccc3c2n1CC(=O)Nc1ccccc1OC | 21%[9.22 µM] | -4% | 10
COc1ccccc1CNC(=O)C1CC(c2cccc([N+](=O)[O-])c2)=NO1 (configuration not stated) | 11% | -12% | ?
O=C1NC2(CCCc3ccccc32)C(=O)N1Cc1nnc(-c2ccccc2Br)o1 (configuration not stated) | -25% | -8%[10 µM] | -83*
COCCn1c(-c2ccc(Br)cc2)csc1=Nc1cccnc1 | ? | 2%[10 µM] | .
O=C(Nc1ccc(S(=O)(=O)Nc2nccs2)cc1)C1=NN(c2ccccc2)C(=O)CC1 | 19%[9.22 µM] | 23%[10 µM] | .
O=C(CCN1C(=O)c2ccc([N+](=O)[O-])cc2C1=O)Nc1cccc(O)c1 | 1% | -2%[10 µM] | ?
Cc1cc(/C=N/NC(=O)c2cccc([N+](=O)[O-])c2)c(C)n1-c1ccc(Cl)cc1Cl | -30% | -14% | 13
Cc1ccc(S(=O)(=O)N2CCCN(S(=O)(=O)c3ccc(C)c(C)c3)CC2)cc1C | -23% | -4% | 17
CCOc1ccc(/C=C2/SC(=O)NC2=S)cc1 | -21% | -21%[10 µM] | -21
COC(=O)c1ccc(Cl)cc1NC(=O)/C=C/c1ccc(C)o1 | ? | . | -124*
CCc1c(C)nc2c(Br)cccc2c1SCCC#N | -11% | 27%[10 µM] | ?
COc1ccc(-n2c(CCc3ccccc3)nnc2SCC(=O)NCc2ccccc2)cc1 | -11% | -20% | -108*
SMILES | HTT aggregate | HTT cytoprotect | PNC inhibitor
Cc1ccc(NC(=O)Cc2nnc(SCC(=O)Nc3ccccc3)n2C)cc1 | 0.18µM* | . | -8
CCN(CC(=O)Nc1c(C(=O)OC)[nH]c2ccc(C)cc12)c1ccc2c(c1)OCO2 | ? | -40% | -119*
Cc1ccc2c(c1)N(CCCC(=O)NCCC1=CCCCC1)C(=O)CO2 | 1% | -4%[0.074 µM] | 0
CCCCNC(=O)C1CC(=O)N(CCC(C)C)C1 (configuration not stated) | -6% | 12% | 20
N#Cc1nc(COc2ccc(Cl)cc2)oc1N1CCCCCC1 | -30% | -34% | ?
COc1cccc(NC(=O)N[C@@H](Cc2ccccc2)C(=O)O)c1 | 16% | 10%[10 µM] | -19
O=C(CCS(=O)(=O)Cc1ccccc1)N1CCN(Cc2ccccc2)CC1 | -10% | 23%[10 µM] | -30

Source: PubChem BioAssay (National Center for Advancing Translational Sciences (NCATS))
